# LMP1 NFkB inh: inhibitors of Epstein-Barr LMP1-induced NF-kappaB reporter. LMP1-induced NF-kappaB luciferase reporter cells, luminescence. inhibition, % at 12.5 µM. 350,000 tested, 0.69% active. AID 504558; in the data active = inhibition above about 41%;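 note: 0% = neutral control wells and 100% = reference inhibitor control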
# TWEAK Fn14 block: TWEAK-Fn14 signaling inhibition | inhibition, % at 10 µM | TWEAK-stimulated Fn14 reporter cells, luciferase luminescence, 8 h | 360,000 tested, 2% active | AID 1159606; in the data active = inhibition above about 50%
# MITF TRPM1 inh: reduces MITF-dependent TRPM1 promoter luciferase signal; AID 488899; SK-MEL-5 TRPM1 promoter luciferase, 24 h; inhibition, % at 12.5 µM; 330,000 tested, 0.83% active;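 active = mean inhibition across replicates of 60% or more, whatever share of single replicates reaches that level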
# Shn3 3UTR inh: Schnurri-3 reporter inhibition in Clone20 osteoblasts. Clone20 osteoblast Shn3 3'UTR firefly luciferase, 24 h. inhibition, % at 12.5 µM. 360,000 tested, 0.52% active. AID 588674;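 active = mean inhibition of at least 75% with every replicate also reaching 75%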;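 note: 0% = median of neutral control wells and 100% = pilot-screen positive control compound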
# TROY NFkB inh: inhibitors of TROY-dependent NF-kB signaling; Q293 LMP1-TROYcd NF-kB luciferase reporter, 4 h; inhibition, % at 10 µM; 360,000 tested, 0.98% active;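 active = compounds whose plate-normalised and pattern-corrected inhibition of the luciferase reporter signal at the single screening dose is 50% or more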
# Peg3 promoter: inhibitors of Peg3 promoter | HeLa PEG-Prom luciferase reporter, luminescence, overnight | inhibition, % at 20 µM | 360,000 tested, 1.7% active | AID 588405;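 active = inhibition of at least 50% at 20 µM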
# * marks the source's active call; other numbers are inactive results; ? = inconclusive; / = not tested or not shown. Compounds with a hit are over-represented: about 4.1% of the library has one in this group of screens.
SMILES,LMP1 NFkB inh,TWEAK Fn14 block,MITF TRPM1 inh,Shn3 3UTR inh,TROY NFkB inh,Peg3 promoter
O=C(Nc1ccccc1)C1CCN(C(=O)c2ccco2)CC1,-6,43,2,-6,-15,7
CC1=CC(C)(C)Nc2ccc(OC(=O)CCN3C(=O)c4ccccc4C3=O)cc21,-20,96*,22,53,26,104*
C/C(=N\Nc1cccc2cccnc12)c1ccc(N)cc1,-38,50,-11,-44,62*,-262
C/C(=N/NS(=O)(=O)c1ccc(CC(C)C)cc1)c1ccncc1,17,4,19,87*,-11,33
Cn1c(SCc2ccccc2)nccc1=O,1,9,1,4,-16,0
O=C(O)Cc1ccc2c(c1)Cc1cccnc1O2,-1,-1,/,-4,-12,-38
CNC(=O)CN(c1ccc(Oc2ccccc2)cc1)S(=O)(=O)c1ccc(C)cc1,3,7,-3,8,-10,1
CCOC(=O)N1CCN(C(=O)c2ccc(Cn3c(=S)[nH]c4ccc(Br)cc4c3=O)cc2)CC1,51*,57*,71*,?,59*,31
O=C1C(Cl)=C(N2CCC(C(=O)O)CC2)C(=O)c2ccccc21,-6,14,45,-8,12,5
O=C(C(Cl)Cl)N1c2ccccc2OCC1c1ccccc1 (stereo not drawn),5,32,5,36,14,59*
C=CCN1C(=O)C2(OCCCO2)c2cccc(C)c21,7,-5,6,-11,-1,7
O=C(OCC(=O)N1CCCCCC1)c1ccc[nH]c1=O,-2,3,-15,-11,0,0
O=C(Nc1cc(C(=O)N2CCCC2)ccc1N1CCCC1)c1ccccc1F,51*,11,27,16,20,-1
CC(C)c1nc(=S)n(-c2ccccc2)[nH]1,-38,22,-2,7,68*,15
Cc1ccc(-c2n[nH]c(=S)n2/N=C/c2ccncc2)cc1,6,72*,-1,15,27,-6
CCCCN(C(=O)c1c(CC)noc1C)c1c(N)n(CCCC)c(=O)[nH]c1=O,-2,-2,3,-10,5,11
Cc1sc(NC(=O)Cc2ccc3c(c2)OCO3)nc1-c1ccc2c(c1)CCN2C(=O)c1ccccc1F,8,51*,0,35,-8,-19
CCOC(=O)c1c(NC(=O)c2ccccc2N(C)S(=O)(=O)c2ccccc2)sc2c1CCCC2,4,43,18,79,13,32
CCc1cc(OCCN(C)C)ccc1Cl,3,-2,15,11,2,11
CNC(=O)OCc1nc(SSC(C)(C)C)n(C)c1COC(=O)NC,13,89*,58,96*,-8,94*
CCOC(=O)[C@H]1[C@H]2COc3ccc(C)cc3[C@@H]2N2C(=O)CN(CC3CCCO3)C(=O)[C@@]12C (stereo partly drawn),-8,-6,-3,-10,4,3
CCc1ccc(OCc2n[nH]c(=S)n2C(C)CCCC(C)C)cc1 (stereo not drawn),-3,6,-3,32,-9,111*
Nc1cc2[nH]c(=O)c3ccccc3c2cc1Br,-11,-35,8,0,-37,2
CCCCNC1C(CC)C(CCC)C(C#N)(C#N)C1(C#N)C#N (stereo not drawn),24,56*,37,16,17,27
CC1CC(C)CN(S(=O)(=O)c2cccc(C(=O)N3CCN(c4ccc(F)cc4)CC3)c2)C1 (stereo not drawn),-1,5,21,13,9,4
COc1ccc(/C=N/NC(=O)c2nc(-c3ccccc3)n(-c3ccccc3)n2)cc1,1,-14,-12,-6,-25,-3
COc1ccccc1NC(=O)C1=C(C)NC(SCC(=O)c2ccccc2)=C(C#N)C1c1ccco1 (stereo not drawn),-1,56*,6,13,33,26
CCN(CC)c1nc(-c2ccccc2)nc2ccccc12,4,1,6,-6,-3,7
